# A number with no mark means an inactive call. Calls come from the whole dose curve; as a rule, active = well fitted activation curve with a large enough effect; inconclusive = small, poorly fitted or top-dose-only effect; inactive = flat fitted curve, though single readings scatter.
# Experiment: Confirmation and Secondary Assay for Modulators of Hemoglobin Beta Chain Splicing at IVS2 705 locus (AID 930); note: % of control where 0% means no effect
# Settings: HeLa EGFP-705 splicing reporter, GFP fluorescence, 48 h; series mostly up to 46.1 µM; activation: at the top concentration
# Text: NIH Chemical Genomics Center [NCGC] NIH Molecular Libraries Screening Centers Network [MLSCN] MLSCN Grant: 1 X01 MH080684-01 PI Name: Dr. Ryszard Kole NCGC Assay Overview: Modulation of Alternative Splicing as Therapy Abnormal splicing is associated with a number of diseases, including cancer and genetic diseases such as cystic fibrosis, muscular dystrophy and beta-thalassemia. Alteration of disease associated splicing patterns provides a promising target for treatment. […] Mutations in the second intron of the b-globin gene at positions 654 or 705 are clinically relevant and cause mis-splicing which results in an out of frame gene product. […] EGFP-705 HeLa Cells as screen system. HeLa cell lines were stably transfected with a construct in which the EGFP (enhanced green fluorescent protein) cDNA was interrupted by the second intron of the beta-globin gene (IVS2-705). The ISV2 intron contains mutations which cause mis-splicing of EGFP and premature termination of EGFP which results in a nonfluorescent protein product. […] Expression of the transgene was driven by the CMV promoter. We concluded that a low molecular weight compound, which restored correct splicing of intron 2 would also generate functional EGFP protein, resulting in a fluorescent signal. Thus, the HeLa cells that express the EGFP-705 construct can be used for validation of splice site specificity of compounds identified in primary screening of the ISV2 654 construct.
# NCGC Assay Protocol Summary: Confirmatory Screening. Freshly thawed HeLa EGFP-705 cells were seeded in 5 ul of optimem media (Invitrogen) containing 2 % fetal calf serum (Hyclone) and 1x penicillin/streptomycin (Invitrogen) at a concentration of 500 cells per well in 1536-well plates. Cells were incubated overnight at 37C in 5% CO2. The next day, cells were treated with DMSO, 500 nM antisense ISV2 654 PNA control oligo, or library compound and allowed to grow at 37C in 5% CO2 for 2 days. The PNA oligo blocked the mutation site in the intron and allowed proper (wild type) splicing to occur, resulting in full length EGFP expression and also allowed for optimization of the assay parameters. Plates were read in the Acumen Explorer (TTP Labtech) using 488 nm laser excitation and 500-520 nm emission PMT filter in a 1 x 8 uM capture mode. Fluorescnet objects ranging in size from 5 to 250 uM were measured and the total peak GFP intensity for each well was used for data analysis. Keywords: Thalassemia, beta-thalassemia, beta-globin, EGFP, ISV2 654, ISV2 705, SSO, PNA, antisense, splicing, MLSMR, MLSCN, NIH Roadmap, qHTS, NCGC
row,Compound,activation
1,O=C(NC(=O)c1c(F)cccc1F)Nc1ccc(Cl)cc1,-0.015% [at 38.3 µM]
2,CN1Cc2c(ccc3c2OCO3)C2C(O)Cc3cc4c(cc3C21)OCO4 (stereo not given),-0.747% [at 38.3 µM]
3,COc1ccc(C2Oc3c(I)c(OC)cc(OC)c3CC2O)cc1OC (stereo not given),0.916% [at 38.3 µM]
4,CC1(C)C(=O)[C@@H]2OC2[C@@]2(C)C1CC(O)[C@]1(C)C2CC[C@@]2(C)C(c3ccoc3)OC(=O)C3OC312 (stereo not given in full),1.9% [at 38.3 µM]
5,CC1CC[C@@]2(NC1)OC1CC3C4CC[C@@H]5CC(O)CC[C@@]5(C)C4CC[C@]3(C)C1C2C (stereo not given in full),1.69%
6,O=C1C=C2C(=CCOC2O)O1 (stereo not given),0.169%
7,CC[C@]1(O)CC(O[C@@H]2CC(N(C)C)C(O)C(C)O2)c2c(cc3c(c2O)C(=O)c2c(O)ccc(O)c2C3=O)C1C(=O)OC (stereo not given in full),7.92%
8,COc1ccc(C(=O)O)cc1OC,-0.0196%
9,OCC1OC(n2cnc3cc(Cl)c(Cl)cc32)C(O)C1O (stereo not given),1.82% [at 38.3 µM]
10,NC1C[C@H]1c1ccccc1 (stereo not given in full),0.561%
11,O=[N+]([O-])OC1CO[C@H]2C(O[N+](=O)[O-])COC12 (stereo not given in full),0.253%
12,C=CCN1CC[C@]23c4c5ccc(O)c4OC2C(=O)CC[C@]3(O)C1C5 (stereo not given in full),2.68%
13,CCCCN(CC)c1c([N+](=O)[O-])cc(C(F)(F)F)cc1[N+](=O)[O-],0.12% [at 38.3 µM]
14,NCC(N)C(=O)c1ccccc1 (stereo not given),0.641% [at 38.3 µM]
15,CC(=O)Oc1c2c(c(CC=C(C)C)c3c1C(=O)C1=CC4CC5C(C)(C)OC(C/C=C(\C)C(=O)O)(C4=O)[C@]15O3)OC(C)(CCC=C(C)C)C=C2 (stereo not given in full),-0.0774% [at 38.3 µM]
16,CC1CC(Cl)CCC1C(=O)OC(C)(C)C (stereo not given),-0.0309% [at 38.3 µM]
17,CCC1C(=O)OC[C@H]1Cc1cncn1C (stereo not given in full),1.54%
18,N#Cc1c(Cl)c(Cl)c(Cl)c(C#N)c1Cl,0.631%
19,COC(=O)/C(C)=C\CC12OC(C)(C)C3CC(C=C4C(=O)c5c(OC)c6c(c(CC=C(C)C)c5OC431)OC(C)(CCC=C(C)C)C=C6)C2=O (stereo not given),-0.838% [at 38.3 µM]
20,CC1=CC(=O)c2c(O)cccc2C1=O,1.33%

row,Compound,activation
1,COC(=O)[C@]1(C)CC[C@@]2(C)CC[C@@]3(C)C4=CCc5c(cc(O)c(O)c5C)[C@]4(C)CC[C@@]3(C)C2C1 (stereo not given in full),-0.779% [at 38.3 µM]
2,CN(C)C1C(=O)C(C(N)=O)=C(O)[C@@]2(O)C(=O)C3=C(O)c4c(O)cccc4[C@@](C)(O)C3CC12 (stereo not given in full),2.3%
3,C[C@@]12C=CC(=O)C=C1CCC1C2CC[C@]2(C)C(=O)CCC12 (stereo not given in full),0.614% [at 38.3 µM]
4,CCC(C)C(=O)OC1C[C@@]2(C)C(c3ccoc3)OC(=O)CC23OC2(C)OC34C(OC(=O)C(C)C)[C@]3(O)C(OC(=O)C5(C)OC5C)[C@]5(C)CC3(O)[C@](C)(C5CC(=O)OC)C14O2 (stereo not given in full),1.45%
5,CNNC,-0.0082% [at 38.3 µM]
6,OCC(O)Cc1ccc2c(c1)OCO2 (stereo not given),0.0583%
7,CC1=C(O)C(=O)C=C2C1=CC=C1[C@]2(C)CC[C@@]2(C)C3C[C@](C)(C(=O)O)CC[C@@]3(C)CC[C@@]12C (stereo not given in full),-0.318%
8,CC(CO)NC(=O)C1C=C2c3cccc4[nH]cc(c34)C[C@H]2N(C)C1 (stereo not given in full),1.24%
9,CCC1C2CC3C4N(C)c5ccccc5[C@]45CC(C2C5O)N3C1O (stereo not given in full),1%
10,CC(=O)Oc1ccc(/C=C/c2cc(OC(C)=O)cc(OC(C)=O)c2)cc1,1.62% [at 38.3 µM]
11,CSc1nc(NC(C)C)nc(NC(C)C)n1,0.457% [at 38.3 µM]
12,COc1ccc(CC2NC[C@H](O)[C@H]2OC(C)=O)cc1 (stereo not given in full),-0.882%
13,O=C1CC[C@]2(O)C3Cc4ccc(O)c5c4C2(CCN3CC2CC2)C1O5 (stereo not given in full),0.945%
14,C=C1CC2C(CC[C@]3(C)C(=O)CCC23)[C@]2(C)C=CC(=O)C=C12 (stereo not given in full),0.93% [at 38.3 µM]
15,CC(=O)OC1C2CCC3C1(CC(O)[C@@]1(O)[C@@H](CC(O)C1(C)C)[C@]3(C)O)C[C@@]2(C)O (stereo not given in full),0.948%
16,COc1c2c(c(CC=C(C)C)c3oc(=O)c(-c4ccc(O)cc4)c(O)c13)OC(C)(C)C=C2,0.0566% [at 38.3 µM]
17,CCCCCCCCCCCCCC(=O)OC1C(C)[C@@]2(O)C(C=C(CO)C[C@]3(O)C(=O)C(C)=C[C@H]23)[C@@H]2C(C)(C)[C@]12OC(C)=O (stereo not given in full),1.19%
18,CN(CCC(N)CC(=O)NC1C=CC(n2ccc(N)nc2=O)OC1C(=O)O)C(=N)N (stereo not given),1.53%
19,CC1(C)C(C(Cl)Cl)C2(Cl)C(Cl)C(Cl)C1(Cl)C2(Cl)Cl (stereo not given),0.835% [at 38.3 µM]
20,CC(C)CCCC1(C)C=Cc2c(O)c3c(c(CCC(C)C)c2O1)OC12C(CC4CC1C(C)(C)OC2(CCC(C)C(=O)O)C4O)C3=O (stereo not given),0.659%

# Source: PubChem BioAssay (NCATS)
